Bioassay records as filed in PubChem BioAssay.
FECH block = human FECH heme synthesis enzyme inhibition | purified FECH, Ni-mesoporphyrin absorbance 550 nm | P22830 | hit rate 3.3% among 20,000 | calls only at 10 µM (by protocol) | AID 1671448;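 active = enzyme reaction rate more than 3 SD below the solvent-only control wells on the same plate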;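 note: lower slope than DMSO wells means FECH inhibition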
Target sequence (P22830 whole entry, looked up): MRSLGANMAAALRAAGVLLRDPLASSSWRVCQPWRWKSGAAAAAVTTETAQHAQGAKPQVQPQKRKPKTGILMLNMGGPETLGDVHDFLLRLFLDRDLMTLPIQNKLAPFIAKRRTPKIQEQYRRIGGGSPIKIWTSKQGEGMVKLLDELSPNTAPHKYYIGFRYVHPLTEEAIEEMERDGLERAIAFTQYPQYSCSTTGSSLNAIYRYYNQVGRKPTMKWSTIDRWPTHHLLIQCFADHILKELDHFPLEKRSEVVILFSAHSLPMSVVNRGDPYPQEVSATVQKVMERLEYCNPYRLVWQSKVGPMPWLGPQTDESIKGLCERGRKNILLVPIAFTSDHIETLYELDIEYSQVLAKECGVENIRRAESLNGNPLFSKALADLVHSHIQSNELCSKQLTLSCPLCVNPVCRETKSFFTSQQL
* marks the source's active call; other numbers are inactive results; i = inactive; + = active, no number. This excerpt belongs to a sample that is enriched for hits.

SMILES | FECH block
Cc1ccc(C(C)NC(=O)CN(Cc2cnn(C)c2)C2CC2)cc1 (stereo unspecified) | i
Cc1ccc2c(c1)CCCN2C(=O)CN1CCCC1c1cc(C)no1 (stereo unspecified) | i
CCc1ccc(S(=O)(=O)NCc2nc3cccnc3n2Cc2ccc(F)cc2)cc1 | i
Cc1cncc(C(=O)NCC2CCN(Cc3ccccc3F)C2)c1 (stereo unspecified) | i
CCN1C(SCC(=O)Nc2cc(Cl)ccc2C)=NS(=O)(=O)c2ccccc21 | i
CCCC(=O)Nc1cc(C)nn1-c1ncnc2c1cnn2-c1cccc(Cl)c1 | i
CCc1c(C)nc2ncnn2c1Sc1ccc(NC(=O)c2cccc(C)c2)cc1 | i
CCCc1nc2nc(CC)[nH]n2c(=O)c1N | i
Cc1ccccc1S(=O)(=O)N1CCC(n2c(C(F)(F)F)nc3cccnc32)CC1 | i
Cc1cc(N(C)C)nc(N2CCN(S(=O)(=O)c3ccccc3)CC2)n1 | +
CCCCNC(=O)c1ccc(Cn2c(=O)c3cc(OC)c(OC)cc3n(CC(=O)NCCC)c2=O)cc1 | i
Cc1ccc(F)cc1S(=O)(=O)Nc1cnc(N(C)CCCc2c(C)nn(C)c2C)c(C(=O)O)c1 | i
CCc1ccc(-n2c(CN3CCN(S(C)(=O)=O)CC3)nc3cccnc32)cc1 | i
COc1ccc(Cl)cc1S(=O)(=O)NCCn1c(-c2ccc(C)cc2)nc2cccnc21 | +
Cc1sc2nc(CCN)nc(N3CCN(S(C)(=O)=O)CC3)c2c1C | i
Cc1ccc(-c2nc3cccnc3n2CCNS(=O)(=O)c2cccc(Cl)c2)cc1 | +
COc1cccc(Cl)c1-c1csc(CN2CCNCC2)c1 | i
Cc1ccc(NC(=O)CN2CCN(Cc3ccc(F)cc3)S2(=O)=O)c(C)c1 | i
CCc1nc(OCC(=O)NCc2cccc(OC)c2)c2c(-c3ccc(F)cc3)noc2n1 | +
Cc1oc(-c2ccccc2Cl)cc1C(=O)NCCN1CCNC1=O | i
COC(=O)CNS(=O)(=O)c1cc(N2C(=O)CCS2(=O)=O)ccc1OC | i
COc1cccc(Nc2nc(N3CCC(C)CC3)nc3c2cnn3-c2ccccc2)c1 | i
CC(C)(C)c1ccc(S(=O)(=O)NCCn2c(C(F)(F)F)nc3cccnc32)cc1 | i
COCc1nc2cccnc2n1C1CCN(S(=O)(=O)c2ccc(Br)cc2)CC1 | i
Cc1ccc(OCC(=O)Nc2cccc(OCc3cc(=O)n4ccc(C)cc4n3)c2)cc1 | i
SMILES | FECH block
Cc1cc(C)cc(-n2c(CN3CCN(S(=O)(=O)c4ccc(C)cc4C)CC3)nc3cccnc32)c1 | i
O=C(CN1c2ccc(F)cc2-c2ccccc2S1(=O)=O)NCCCn1ccnc1 | i
Cc1ccc(CN2CCCN(CC(=O)NCCc3ccccc3)S2(=O)=O)cc1 | i
CN(CCNC(=O)C1CCCN1c1nnc(N2CCCC2=O)s1)C1CCCCC1 (stereo unspecified) | i
Cc1nn(C)c(C)c1NC(=O)c1cccc(CN(C)C(C)c2ccco2)c1 (stereo unspecified) | i
CCN(CC)c1ccc(NS(=O)(=O)c2cc(N3C(=O)CCS3(=O)=O)ccc2OC)cc1 | i
Cc1ccc(OCCN(C)C(=O)c2ccc(Cn3nnnc3C)cc2)c(C)c1 | i
O=C(Nc1nc2n(n1)C(c1ccc(F)cc1)C=C(c1ccccc1)N2)c1ccccc1 (stereo unspecified) | +
O=C(O)CCCC(=O)Nc1nc2n(n1)C(c1ccc(Cl)cc1)C=C(c1ccc(Cl)cc1)N2 (stereo unspecified) | i
Cc1ccc(CN2c3ccccc3-c3nc(SCC(=O)Nc4cc(Cl)ccc4C)ncc3S2(=O)=O)cc1 | i
COC(=O)CN(c1nc2nc(C)c(Cl)c(C)n2n1)S(=O)(=O)c1ccc(C)cc1 | i
CCCc1cc(C(=O)N2C[C@@H](N)C[C@H]2C(=O)NC(C)C)ccn1 | i
CN1CC(=O)N(CC(=O)Nc2ccccc2)c2ccccc2C1=O | i
CC1CCCCN1Cc1cc(=O)n2[nH]c(-c3ccc(C(C)(C)C)cc3)nc2n1 (stereo unspecified) | i
COc1cccc(NCc2nc3nc4c(c(=O)n3[nH]2)CCC4)c1 | +
O=C(NCCCN1CCN(C2CCCCC2)CC1)C1CCCN1c1nnc(N2CCCC2=O)s1 (stereo unspecified) | +
CCCn1c(CNS(=O)(=O)c2ccc(Cl)cc2)nc2cccnc21 | i
CCc1cc(CN(C)C(=O)c2cn3c4c(cccc4c2=O)CC3)on1 | +
O=C(NCCN1N=C(c2ccccc2)CCC1=O)c1cccc2ccnn12 | +
CCc1c(C)nc2ncnn2c1Sc1ccc(NC(=O)Nc2ccc3c(c2)OCCO3)cc1 | +
Cc1ccc2nc(C3CCCN3Cc3cc(=O)n4cccc(O)c4n3)[nH]c2c1 (stereo unspecified) | i
CCCc1c(C)nc2ncnn2c1Sc1ccccc1NC(=O)c1ccccc1 | +
O=C1CC2(CCN(C(=O)c3ccccc3OC(F)(F)C(F)F)CC2)CN1 | i
COc1ccc(C(=O)Oc2ccc(Nc3cc(C)nc4nc(-c5cccnc5)nn34)cc2)cc1 | i
COc1cccc(C(=O)Nc2ccc(Cl)c(N3CCCS3(=O)=O)c2)c1OC | i
CCCNC(=O)c1[nH]cnc1C(=O)NC1CCCC1 | i
CCCc1cc(=O)n2[nH]c(CNc3ccccc3OCC)nc2n1 | i
Cc1cc(N2CCCCC2)nc(N2CCN(S(=O)(=O)c3ccccc3Cl)CC2)n1 | i
O=C(NC1CC1)c1nc[nH]c1C(=O)NC1CCCCNC1=O (stereo unspecified) | +
